Reference: the supplement of paper PMC12297408
Where a name gives a salt, the structure may show the parent alone. Unmarked numbers belong to inactive results.

Tested on: Plasmodium falciparum NF54/iGP1_RE9H ulg8 stage V gametocytes
Experiment: gametocyte viability (luciferase signal relative to DMSO control) (% of DMSO control); higher = less gametocytocidal activity, active = 50 or less
Details: exposure time: 72 h
Summary of the method: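 NF54/iGP1_RE9Hulg8 stage V gametocytes (day 12; ~2.5% gametocytemia, 3% hematocrit) in medium with 0.5% Albumax II were added to 96-well plates of nanolitre-spotted compounds (10 mM DMSO stocks), giving 10 µM or 1 µM, one well each. Plates were incubated 72 h at 37 °C. Then 90 µl was mixed with 10 µl D-luciferin (30 mg/ml) and luminescence was read on an IVIS Lumina II. Viability is relative to the mean of plate DMSO vehicle controls.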

SMILES	gametocyte viability (concentration: 1 µM)	gametocyte viability (concentration: 10 µM)
CNC(=O)c1ccc(C)c(-n2c(C)cc(OCc3ccc(F)cc3F)c(Br)c2=O)c1	100	108
OCCn1cc(-c2ccc3c(c2)CC/C3=N\O)c(-c2ccncc2)n1	88.7	99.6
O=C(NOCC(O)CO)c1cc(Br)c(F)c(F)c1Nc1ccc(I)cc1F (stereo unspecified)	99.1	97.3
CN(C)Cc1cccc(N=C(c2ccccc2)c2c(O)[nH]c3cc(C(N)=O)ccc23)c1	109	122
COc1cc2c(Oc3ccc(NC(=O)C4(C(=O)Nc5ccc(F)cc5)CC4)cc3F)ccnc2cc1OCCCN1CCOCC1	86.7	91.5
CC(C)(C)c1cnc(CSc2cnc(NC(=O)C3CCNCC3)s2)o1	104	101
Cc1ccc(F)c(NC(=O)Nc2ccc(-c3cccc4[nH]nc(N)c34)cc2)c1 [Linifanib (ABT-869)]	90.6	89.4
Cc1cc(Nc2cc(N3CCN(C)CC3)nc(/C=C/c3ccccc3)n2)n[nH]1	90.7	71.4
COc1cc(Nc2c(C#N)cnc3cc(OCCCN4CCN(C)CC4)c(OC)cc23)c(Cl)cc1Cl [Bosutinib (SKI-606)]	86.4	98.1
CO[C@@H](C(=O)N1Cc2[nH]nc(NC(=O)c3ccc(N4CCN(C)CC4)cc3)c2C1)c1ccccc1	89.5	71.6
Cn1cc(-c2ccc3nnc(Sc4ccc5ncccc5c4)n3n2)cn1	99.7	88.7
Cc1ccc([N+](=O)[O-])cc1S(=O)(=O)N(C)/N=C/c1cnc2ccc(Br)cn12	94.9	101
Cc1cnc(NC(=O)Nc2cc(Br)c(C)cc2OC[C@@H]2CNCCO2)cn1	102	113
CO[C@H]1C[C@@H]2CC[C@@H](C)[C@@](O)(O2)C(=O)C(=O)N2CCCC[C@H]2C(=O)O[C@H]([C@H](C)C[C@@H]2CC[C@@H](O)[C@H](OC)C2)CC(=O)[C@H](C)/C=C(\C)[C@@H](O)[C@@H](OC)C(=O)[C@H](C)C[C@H](C)/C=C/C=C/C=C/1C [Rapamycin]	97.3	97.3
CNC(=O)c1c(F)cccc1Nc1nc(Nc2cc3c(cc2OC)CCN3C(=O)CN(C)C)nc2[nH]ccc12	103	113
O=C(c1ccc(/C=C/c2n[nH]c3ccccc23)cc1)N1CCNCC1	104	93.7
Cc1csc(-c2nnc(Nc3ccc(Oc4ncccc4-c4ccnc(N)n4)cc3)c3ccccc23)c1	103	112
NC1(c2ccc(-c3nc4ccn5c(=O)[nH]nc5c4cc3-c3ccccc3)cc2)CCC1 [MK-2206 dihydrochloride]	97.5	63.9
